This is one part of the list. Results filed as inconclusive are left out. Values without a mark were called inactive. The source made the active and inactive calls.

The results in this text go back to PubChem BioAssay.

Assay [1] concerns the target Solute carrier family 12 member 5 (Homo sapiens) (UniProt Q9H2X9). Put plainly: KCC2 modulators in sodium-free buffer, confirmation, cell-based, HEK293 KCC2, thallium flux, secondary assay (AID 1713;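 active means thallium flux slope above the same plate's solvent-only control mean plus 3 SD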). The note with it: FluoZin2 fluorescence, at 10 µM, hits give high values.
Assay [2] can be described thus: PubChem AID 1714.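 Further: raw slope of fluorescence over initial fluorescence between 10 and 20 s after thallium.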 The note with it: HEK293-KCC2 + bumetanide/ouabain, thallium flux FluoZin2; at 10 µM; hits give high values.
Assay [3] has as its target Solute carrier family 12 member 5 (Homo sapiens) (UniProt Q9H2X9). Put plainly: KCC2 modulators without ouabain present, confirmation, cell-based, HEK293 KCC2, thallium flux, FluoZin2, secondary assay 2 (AID 1715).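 Further: raw slope with 0.1% DMSO as baseline and bumetanide as block control.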 As to conditions: HEK293-KCC2, thallium flux FluoZin2 fluorescence; at 10 µM; actives lie on both sides; F/F0 rise rate, 10–20 s post-thallium.
A short description of assay [4]: thallium flux modulation in parental HEK cells, confirmation, counter-screen for KCC2 modulator project, cell-based, counterscreen 1 (AID 1716;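 active means thallium flux rate significantly above the same plate's solvent-only control wells, beyond their mean plus 3 SD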). As to conditions: HEK293 parental cells, thallium flux FluoZin2, ouabain; at 10 µM; baseline-ratio fluorescence slope, 10–20 s after thallium. On the technique in general: A counterscreen serves to expose hits that act by an unwanted route or on another target.

A short description of assay [5]: native HEK Tl+ uptake effects, second counter-screen – HEK cells, counterscreen 2, counter-screen for KCC2 modulator project, confirmation (AID 1718;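 active means thallium flux slope above the same plate's solvent-control mean plus 3 SD in both duplicate wells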;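 further: run without ouabain in cells lacking the KCC2 cotransporter; slope of fluorescence scaled to its starting value between 10 and 20 s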). As to conditions: HEK293 parental, thallium flux FluoZin-2 fluorescence slope; at 10 µM.
In assay [6] the target is Solute carrier family 12 member 5 (Homo sapiens) (UniProt Q9H2X9). Put plainly: KCC2 inhibitors and activators, ouabain retest, confirmation, HEK-KCC2 cells (AID 1717;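 active means thallium flux slope beyond 3 SD from same-plate DMSO control mean in most replicates, usually higher, sometimes lower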;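 further: slope of initial-normalized fluorescence between seconds 10 and 20 after thallium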). As to conditions: HEK293-KCC2, thallium flux FluoZin2 fluorescence, at 10 µM, bidirectional: low = inhibitor, high = activator.
Sequence of Solute carrier family 12 member 5 (Homo sapiens) (Q9H2X9 whole entry, looked up): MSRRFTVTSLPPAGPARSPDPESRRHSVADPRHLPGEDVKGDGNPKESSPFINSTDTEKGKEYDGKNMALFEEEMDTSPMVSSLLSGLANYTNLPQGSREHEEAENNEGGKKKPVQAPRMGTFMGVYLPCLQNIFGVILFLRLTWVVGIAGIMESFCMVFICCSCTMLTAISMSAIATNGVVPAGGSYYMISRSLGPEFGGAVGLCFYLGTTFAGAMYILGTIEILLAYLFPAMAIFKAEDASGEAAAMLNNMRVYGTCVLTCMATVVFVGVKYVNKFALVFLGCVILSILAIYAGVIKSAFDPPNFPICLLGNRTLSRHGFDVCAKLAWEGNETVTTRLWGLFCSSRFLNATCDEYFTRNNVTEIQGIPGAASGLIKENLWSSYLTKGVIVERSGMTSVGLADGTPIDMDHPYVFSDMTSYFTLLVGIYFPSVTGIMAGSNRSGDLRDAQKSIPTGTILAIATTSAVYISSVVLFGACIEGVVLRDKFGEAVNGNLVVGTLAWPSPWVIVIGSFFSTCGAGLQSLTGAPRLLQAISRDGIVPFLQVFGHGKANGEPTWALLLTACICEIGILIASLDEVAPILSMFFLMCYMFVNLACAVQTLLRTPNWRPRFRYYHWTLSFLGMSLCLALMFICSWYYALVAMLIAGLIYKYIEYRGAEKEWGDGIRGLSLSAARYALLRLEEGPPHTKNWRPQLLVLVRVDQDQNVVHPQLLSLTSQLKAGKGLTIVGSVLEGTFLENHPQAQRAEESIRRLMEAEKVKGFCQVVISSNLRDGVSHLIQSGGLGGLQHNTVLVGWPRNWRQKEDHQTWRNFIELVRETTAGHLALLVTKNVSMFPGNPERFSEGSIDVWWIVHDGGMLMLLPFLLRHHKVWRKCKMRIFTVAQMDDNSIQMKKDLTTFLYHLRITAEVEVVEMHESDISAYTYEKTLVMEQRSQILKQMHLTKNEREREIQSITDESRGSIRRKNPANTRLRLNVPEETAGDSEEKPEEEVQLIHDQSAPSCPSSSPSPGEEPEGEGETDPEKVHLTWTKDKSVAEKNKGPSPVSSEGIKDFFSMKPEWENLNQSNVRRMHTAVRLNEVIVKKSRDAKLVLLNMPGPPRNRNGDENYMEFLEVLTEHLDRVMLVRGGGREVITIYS

For the compound `CCOc1cccc(/C=N/N2C(=O)CSC2=S)c1O`, the normalised thallium flux (F/F0 slope) in assay [1] is 0.00656. Also, the normalized thallium flux is 0.0152 (active) in assay [2] and 0.0319 in assay [3]. The thallium flux rate (normalised fluorescence) in assay [4] is 0.0178 (active). Besides, in assay [5], the thallium flux slope is 0.0167 (active).

For the compound `COc1ccc(C2/C=C\CN(S(=O)(=O)c3cccs3)CC(=O)N2Cc2ccc(F)cc2)cc1` (stereo not given), the normalised thallium flux (F/F0 slope) in assay [1] was 0.00741. Moreover, the normalized thallium flux in assay [2] was 0.00428; in assay [3] it was 0.0313. For the same compound, in assay [4], the thallium flux rate (normalised fluorescence) is 0.00682. In addition, in assay [5], the thallium flux slope is 0.00998.

Take `Cc1onc(-c2ccccc2)c1C(=O)NNC(=S)NC(=O)c1ccc(F)cc1`: the normalised thallium flux (F/F0 slope) in assay [1] was 0.00605. Moreover, the normalized thallium flux is 0.0254 (active) in assay [2] and 0.0354 in assay [3]. In addition, the thallium flux rate (normalised fluorescence) in assay [4] was 0.018 (active). In addition, in assay [6], the raw Tl+ flux slope (below DMSO = inhibition, above = activation) is 0.0299 (active). Also, the thallium flux slope in assay [5] was 0.0217 (active).

In the case of `O=C(Nc1nnc(-c2ccccc2)o1)c1cc(-c2cccs2)nc2ccccc12`, the normalised thallium flux (F/F0 slope) in assay [1] is 0.0238 (active). Besides, the normalized thallium flux in assay [2] is 0.108 (active); in assay [3] it was 0.0377. Further, the thallium flux rate (normalised fluorescence) in assay [4] was 0.0864 (active). In assay [6], the raw Tl+ flux slope (below DMSO = inhibition, above = activation) was 0.0747 (active). Also, the thallium flux slope in assay [5] is 0.0185 (active).

Turning to `CCOC(=O)c1c(C)[nH]c(C)c1C(=O)CSc1nc(N)cc(N)n1`, the normalised thallium flux (F/F0 slope) in assay [1] is 0.00797. Also, the normalized thallium flux in assay [2] is 0.00434; in assay [3], 0.0294. The thallium flux rate (normalised fluorescence) in assay [4] was 0.00758. Besides, the raw Tl+ flux slope (below DMSO = inhibition, above = activation) in assay [6] is 0.0193. Also, the thallium flux slope in assay [5] was 0.0105.

For the compound `COC(=O)c1sccc1NC(=O)CCC1CCCC1`, the normalised thallium flux (F/F0 slope) in assay [1] is 0.00664. Further, the figures for the normalized thallium flux in assay [2] and in assay [3] were 0.00434 and 0.032, respectively. In assay [4], the thallium flux rate (normalised fluorescence) was 0.00709. The raw Tl+ flux slope (below DMSO = inhibition, above = activation) in assay [6] is 0.0186. Further, the thallium flux slope in assay [5] was 0.00941.

With `Cc1cccc(-n2c(SCC(N)=O)nc3c(c2=O)C2(CCCCC2)Cc2ccccc2-3)c1`, the normalised thallium flux (F/F0 slope) in assay [1] is 0.00538. The values for the normalized thallium flux in assay [2] and in assay [3] were 0.017 (active) and 0.032, respectively. Further, the thallium flux rate (normalised fluorescence) in assay [4] was 0.0115 (active). Also, the thallium flux slope in assay [5] was 0.0138 (active).

On to `Cc1ccc(C)c(NC(=S)NNC(=O)c2csc(C)c2)c1`, for which the normalised thallium flux (F/F0 slope) in assay [1] was 0.0109. The normalized thallium flux in assay [2] is 0.013 (active); in assay [3], 0.034. Further, the thallium flux rate (normalised fluorescence) in assay [4] was 0.0173 (active). In addition, in assay [6], the raw Tl+ flux slope (below DMSO = inhibition, above = activation) was 0.0256 (active). Further, the thallium flux slope in assay [5] was 0.012.

As to `CN(C)S(=O)(=O)c1cccc(NC(=S)N/N=C/C(=O)c2ccccc2)c1`, the normalised thallium flux (F/F0 slope) in assay [1] is 0.014 (active). Further, the figures for the normalized thallium flux in assay [2] and in assay [3] were 0.0308 (active) and 0.0323, respectively. In addition, in assay [4], the thallium flux rate (normalised fluorescence) is 0.0158 (active). For the same compound, the raw Tl+ flux slope (below DMSO = inhibition, above = activation) in assay [6] was 0.0279. Besides, the thallium flux slope in assay [5] is 0.0129 (active).

As to `Cc1ccc(NCc2n[nH]c(=S)n2-c2ccccc2)cc1Cl`, the normalised thallium flux (F/F0 slope) in assay [1] is 0.00768. For the same compound, the results for the normalized thallium flux in assay [2] and in assay [3] were 0.0747 (active) and 0.0302, respectively. Also, the thallium flux rate (normalised fluorescence) in assay [4] was 0.00846 (active). For the same compound, in assay [5], the thallium flux slope is 0.00946.

In the case of `C/C(=N\NC(=S)Nc1ccc(C)cc1)c1cc2ccccc2o1`, the normalised thallium flux (F/F0 slope) in assay [1] was 0.00692. Moreover, the normalized thallium flux is 0.0677 (active) in assay [2] and 0.0558 (active) in assay [3]. Moreover, in assay [4], the thallium flux rate (normalised fluorescence) was 0.0375 (active). Moreover, in assay [6], the raw Tl+ flux slope (below DMSO = inhibition, above = activation) was 0.0575 (active). Further, the thallium flux slope in assay [5] was 0.0352 (active).

On to `O=C(CSc1nnc(-c2cccs2)n1Cc1ccccc1)N1CCc2ccccc2C1`, for which the normalised thallium flux (F/F0 slope) in assay [1] is 0.00645. Besides, the values for the normalized thallium flux in assay [2] and in assay [3] were 0.00334 (active) and 0.0237 (active), respectively. Also, in assay [4], the thallium flux rate (normalised fluorescence) was 0.00608 (active). In assay [6], the raw Tl+ flux slope (below DMSO = inhibition, above = activation) is 0.0136 (active). The thallium flux slope in assay [5] is 0.00891 (active).

As to `O=C1/C(=C\c2ccsc2)NC(=S)N1c1ccccc1`, in assay [1], the normalised thallium flux (F/F0 slope) was 0.024 (active). In addition, the normalized thallium flux in assay [2] was 0.0414 (active); in assay [3] it was 0.039 (active). Further, in assay [4], the thallium flux rate (normalised fluorescence) is 0.0238 (active). Also, the raw Tl+ flux slope (below DMSO = inhibition, above = activation) in assay [6] was 0.0341 (active). Moreover, in assay [5], the thallium flux slope was 0.024 (active).

As for `O=[N+]([O-])c1ccccc1/C=N/n1c(COc2ccccc2)n[nH]c1=S`, the normalised thallium flux (F/F0 slope) in assay [1] was 0.00593. For the same compound, the results for the normalized thallium flux in assay [2] and in assay [3] were 0.0786 (active) and 0.0297, respectively. Also, the thallium flux rate (normalised fluorescence) in assay [4] was 0.0168 (active). Besides, the thallium flux slope in assay [5] was 0.0116 (active).

Turning to `Cc1nc(SCc2ccc(F)cc2)c([N+](=O)[O-])[nH]1`, the normalised thallium flux (F/F0 slope) in assay [1] was 0.00918. Further, the normalized thallium flux in assay [2] is 0.00631; in assay [3] it was 0.0237 (active). Besides, the thallium flux rate (normalised fluorescence) in assay [4] is 0.00609. The raw Tl+ flux slope (below DMSO = inhibition, above = activation) in assay [6] is 0.0255 (active). The thallium flux slope in assay [5] was 0.00995.

Consider `O=C(O)CCN(Cc1ccccc1)S(=O)(=O)c1c(Cl)cccc1Cl`, for which the normalised thallium flux (F/F0 slope) in assay [1] is 0.00789. Also, the normalized thallium flux in assay [2] is 0.00499; in assay [3], 0.027 (active). Moreover, the thallium flux rate (normalised fluorescence) in assay [4] was 0.00714. In assay [6], the raw Tl+ flux slope (below DMSO = inhibition, above = activation) was 0.012 (active). Also, the thallium flux slope in assay [5] is 0.0112.

For `CSc1ncnc2sc(C)c(C)c12`, the normalised thallium flux (F/F0 slope) in assay [1] is 0.00741. In addition, the normalized thallium flux in assay [2] was 0.0121 (active); in assay [3], 0.0306. In addition, in assay [4], the thallium flux rate (normalised fluorescence) is 0.0146 (active). Moreover, the thallium flux slope in assay [5] is 0.0129 (active).

`N#Cc1nc(COc2ccc(-c3ccccc3)cc2)oc1NCc1cccnc1`: the normalised thallium flux (F/F0 slope) in assay [1] was 0.00789. In addition, the results for the normalized thallium flux in assay [2] and in assay [3] were 0.00445 and 0.029, respectively. Moreover, in assay [4], the thallium flux rate (normalised fluorescence) is 0.00821. Moreover, in assay [6], the raw Tl+ flux slope (below DMSO = inhibition, above = activation) was 0.0173. Moreover, in assay [5], the thallium flux slope was 0.01.

Take `CCc1c(SCCC(=O)O)nc2ccccc2c1C`: the normalised thallium flux (F/F0 slope) in assay [1] was 0.00619. For the same compound, the normalized thallium flux is 0.00439 in assay [2] and 0.0283 in assay [3]. Moreover, the thallium flux rate (normalised fluorescence) in assay [4] was 0.00913 (active). In addition, in assay [6], the raw Tl+ flux slope (below DMSO = inhibition, above = activation) was 0.0166. Also, in assay [5], the thallium flux slope was 0.0104.

Regarding `COc1cccc(-c2nnc(NC(=O)c3ccc(S(=O)(=O)N(CC(C)C)CC(C)C)cc3)o2)c1`, the normalised thallium flux (F/F0 slope) in assay [1] is 0.0109. Moreover, the figures for the normalized thallium flux in assay [2] and in assay [3] were 0.0246 (active) and 0.0331, respectively. The thallium flux rate (normalised fluorescence) in assay [4] is 0.0752 (active). Further, the raw Tl+ flux slope (below DMSO = inhibition, above = activation) in assay [6] was 0.0359 (active). Besides, in assay [5], the thallium flux slope was 0.0148 (active).

On to `CCn1c(SCc2ccccc2)nc2c(c1=O)SCC2`, for which the normalised thallium flux (F/F0 slope) in assay [1] was 0.00954. For the same compound, the normalized thallium flux is 0.00493 in assay [2] and 0.0352 in assay [3]. In assay [4], the thallium flux rate (normalised fluorescence) was 0.00537 (active). The raw Tl+ flux slope (below DMSO = inhibition, above = activation) in assay [6] is 0.0198. Moreover, the thallium flux slope in assay [5] was 0.00988.

`O=C(NNC(=S)NC(=O)c1cn(-c2ccccc2)nc1-c1ccccc1)c1ccncc1`: the normalised thallium flux (F/F0 slope) in assay [1] was 0.00764. Also, the figures for the normalized thallium flux in assay [2] and in assay [3] were 0.0138 (active) and 0.0344, respectively. Besides, in assay [4], the thallium flux rate (normalised fluorescence) was 0.0141 (active). The thallium flux slope in assay [5] is 0.0155 (active).
